Unmarked numbers belong to inactive results. Records with an inconclusive call do not appear. Where a call stands in place of a potency, no number is given. Calls of active or inactive are those of the source. Calls come from the whole dose curve.
Test: G protein-coupled receptor (GPCR) small molecule agonists, calcium flux assay: HEK293 wild type cell line counter screen (AID 1920065)
Conditions: HEK293 WT calcium flux, fluorescence, agonist mode; series mostly up to 57.6 µM
Outline: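 Tox21 10K compounds, 15 concentrations each in triplicate, pin-transferred in DMSO onto dye-loaded cells; kinetic read at 480/540 nm for 3 min, 1 s intervals.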

Structure (SMILES) | outcome | activation
CCCCCCCCCCCCCCBr | inactive | 
Cc1ccc2c(c1)c1c3n2CCNC3CCC1 (stereo not drawn) | inactive | 
O=C(O)CCCC[P+](c1ccccc1)(c1ccccc1)c1ccccc1 | inactive | 
CC(C)C1OCCN1CCOC(=O)NCCCCCCNC(=O)OCCN1CCOC1C(C)C (stereo not drawn) | inactive | 
CCCCCCCCSCc1cc(C)c(O)c(CSCCCCCCCC)c1 | inactive | 
O=C(c1ccc(O)cc1)c1ccc(Cl)cc1 | inactive | 
CC(=O)Oc1cc(C(C)C)c(OCCN(C)C)cc1C | inactive | 
CN(C)CCCOC1(Cc2ccccc2)CCCCCC1 | inactive | 
CC(C(=O)O)c1ccc(CC2CCCC2=O)cc1 (stereo not drawn) | inactive | 
Nc1ccc(S(=O)(=O)Nc2ccnn2-c2ccccc2)cc1 |  | 0.406% [at 11.8 µM]
CC(C)Cn1cnc2c(N)nc3ccccc3c21 |  | -0.0034% [at 11.8 µM]
Oc1cccc2[nH]ccc12 | inactive | 
C/C=C\C/C=C/CCCCCCCCOC(C)=O | inactive | 
CC(C)OCC1CO1 (stereo not drawn) | inactive | 
CCOC(=O)N1CCC(Nc2ccc(Cl)cc2N)CC1 | inactive | 
CC(C)(O)c1ccc(CNC(=O)c2cccnc2Oc2ccc(F)cc2)cc1 | inactive | 
NCC1CCC(C(=O)Oc2ccc(CCC(=O)O)cc2)CC1 (stereo not drawn) | inactive | 
O=C(CCCl)NCc1ccccc1 | inactive | 
CCCC(=O)c1cc(O)c(O)cc1O | inactive | 
CCN1CCCC1CNC(=O)c1cc(S(=O)(=O)CC)c(N)cc1OC (stereo not drawn) | inactive | 
O=C(CCOCCOCCOCCOCCC(=O)Nc1c(I)cc(I)c(C(=O)O)c1I)Nc1c(I)cc(I)c(C(=O)O)c1I | inactive | 
CC(C)C(=O)Nc1cccc(C(F)(F)F)c1 | inactive | 
Clc1ccnc(Cl)n1 | inactive | 

Test: p53 small molecule agonists, cell-based qHTS assay with human liver microsomes (AID 1963577);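 note: p53 response element beta-lactamase reporter cells with liver microsomes plus NADPH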
Conditions: HCT-116 p53RE-bla with human liver microsomes, ratio, 16 h; series mostly up to 66 µM
Outline: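 p53RE-bla cells, 4,000/well, compound added after 5 h, with human liver microsomes 0.5 mg/mL and NADPH 0.5 mg/mL final; 16 h at 37 C, then LiveBLAzer 2 h RT, fluorescence.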

Structure (SMILES) | Potency | activation
O=C(O)c1cc(C(=O)O)c(C(=O)O)cc1C(=O)O | inactive | 
O=S(=O)(O)c1ccc(N=Nc2c(O)ccc3ccccc23)cc1 | inactive | 
COS(=O)(=O)C(F)(F)F | inactive | 
O=C(NS(=O)(=O)/C=C/c1ccccc1)c1ccc(F)cc1Cl | inactive | 
CC(C)(Sc1cc(C(C)(C)C)c(O)c(C(C)(C)C)c1)Sc1cc(C(C)(C)C)c(O)c(C(C)(C)C)c1 | inactive | 
Nc1c(N=Nc2ccc(-c3ccc(N=Nc4cc(S(=O)(=O)O)c5ccccc5c4N)cc3)cc2)cc(S(=O)(=O)O)c2ccccc12 | inactive | 
CC(C)NCCCC1(C(N)=O)c2ccccc2-c2ccccc21 | inactive | 
CCCCCc1ccc(N)cc1 | inactive | 
CC/C=C\CCOC(=O)c1ccccc1O | inactive | 
CCCCCCCCCCCCCCNCCO | inactive | 
O=C1OC(O)C(C(Cl)Cl)=C1Cl (stereo not drawn) | inactive | 
Cc1cc2c(s1)Nc1ccccc1N=C2N1CCN(C)CC1 | inactive | 
CC1(C)CC(OC(=O)CCCCCCCCC(=O)OC2CC(C)(C)NC(C)(C)C2)CC(C)(C)N1 |  | 1.98% [at 13.5 µM]
C=CC(=O)OCCOCCOC(=O)C=C | inactive | 
FC(F)(F)C(F)(F)C(F)(F)C(F)(F)C(F)(F)C(F)(F)C(F)(F)C(F)(F)Br | inactive | 
C=CC(=O)OCCOCC(CC)(COCCOC(=O)C=C)COCCOC(=O)C=C | inactive | 
C[C@H]1O[C@H](O[C@H]2[C@H](O)[C@@H](O)[C@@H](O[C@H]3[C@H](O)[C@@H](O)[C@H](O)O[C@@H]3CO)O[C@@H]2CO)[C@H](O)[C@@H](O)[C@@H]1N[C@H]1C=C(CO)[C@@H](O)[C@H](O)[C@H]1O | inactive | 
CCCCCCCCCCCCCCBr | inactive | 
Cc1ccc2c(c1)c1c3n2CCNC3CCC1 (stereo not drawn) | inactive | 
O=C(O)CCCC[P+](c1ccccc1)(c1ccccc1)c1ccccc1 | inactive | 

Structure (SMILES) | Potency | activation
CC(C)C1OCCN1CCOC(=O)NCCCCCCNC(=O)OCCN1CCOC1C(C)C (stereo not drawn) | inactive | 
CCCCCCCCSCc1cc(C)c(O)c(CSCCCCCCCC)c1 | inactive | 
O=C(c1ccc(O)cc1)c1ccc(Cl)cc1 | inactive | 
CC(=O)Oc1cc(C(C)C)c(OCCN(C)C)cc1C | inactive | 
CN(C)CCCOC1(Cc2ccccc2)CCCCCC1 | inactive | 
CC(C(=O)O)c1ccc(CC2CCCC2=O)cc1 (stereo not drawn) | inactive | 
Nc1ccc(S(=O)(=O)Nc2ccnn2-c2ccccc2)cc1 |  | 4.03% [at 13.5 µM]
CC(C)Cn1cnc2c(N)nc3ccccc3c21 |  | 13.5% [at 13.5 µM]
Oc1cccc2[nH]ccc12 | inactive | 
C/C=C\C/C=C/CCCCCCCCOC(C)=O | inactive | 
CC(C)OCC1CO1 (stereo not drawn) | inactive | 
CCOC(=O)N1CCC(Nc2ccc(Cl)cc2N)CC1 | inactive | 
CC(C)(O)c1ccc(CNC(=O)c2cccnc2Oc2ccc(F)cc2)cc1 | inactive | 
NCC1CCC(C(=O)Oc2ccc(CCC(=O)O)cc2)CC1 (stereo not drawn) | inactive | 
O=C(CCCl)NCc1ccccc1 | inactive | 
CCCC(=O)c1cc(O)c(O)cc1O | inactive | 
CCN1CCCC1CNC(=O)c1cc(S(=O)(=O)CC)c(N)cc1OC (stereo not drawn) | inactive | 
O=C(CCOCCOCCOCCOCCC(=O)Nc1c(I)cc(I)c(C(=O)O)c1I)Nc1c(I)cc(I)c(C(=O)O)c1I | inactive | 
CC(C)C(=O)Nc1cccc(C(F)(F)F)c1 | inactive | 
Clc1ccnc(Cl)n1 | inactive | 

From PubChem BioAssay (Tox21)
